Shown are actives, neighbours in structure and some others; about 11% of the full set was active somewhere.
Pf growth 96h = inhibits malaria parasite growth, 96 h. Potency, µM (titrated, usually from 28.7 µM), for the others: at the highest dose activity change, negative = inhibition, actives largely listed as inhibitors. AID 504834. P. falciparum luciferase reporter growth, 96 h. 6.9% of 320,000 active
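P. falciparum expressing integrated firefly luciferase grown in erythrocytes (2% hematocrit, 0.05% parasitemia final) with compounds for 96 hours at 37 C, 5% CO2. Growth inhibition read as loss of luminescence after adding luciferase detection reagent.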
Pf growth 48h = P. falciparum growth inhibition at 48 hours (one generation) | Potency, µM (doses to about 28.7 µM), without a hit: top-dose activity change, negative = inhibition, usual class: inhibitors | 5.9% of 310,000 active | P. falciparum luciferase growth in erythrocytes, 48 h
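Luciferase-expressing parasites in RBCs, 2% Hct / 0.1% parasitemia final; RPMI 1640 + 0.5% Albumax; 37 C, 5% CO2, one generation; luminescence read-out, lower signal = inhibition.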
HCV inhibitor = HCV inhibition. Potency, µM (titrated, usually from 41.8 µM), for inactives: at the top dose activity change, negative = inhibition, hits mostly inhibitors. 3.4% of 340,000 active. Huh7.5.1 HCVcc-Cre infection, luciferase reporter, 44 h
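Luciferase read-out (15 sec integration) after a 15 min room-temperature substrate step quantifies HCVcc-Cre infection. Cells, 1,000 per well, had compound added 4 h post-plating, then virus at ~0.5 moi, and were cultured 44 h.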
AMA1-RON2 inh = disrupts binding of P. falciparum AMA1 to RON2 | AlphaScreen AMA1-biotinylated RON2 peptide binding | Potency, µM (doses to about 58.2 µM), for inactives: at the highest dose activity change, negative = inhibition, most hits filed as inhibitors | 0.2% of 360,000 active | AID 720542;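 note: 0% = vehicle wells and -100% = peptide control; nearly all actives have a fitted effect of over 45% in size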
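AMA1 (3D7) with his tag at 25 nM final met compounds first, then biotinylated RON2 peptide at 25 nM; detection used donor plus acceptor beads, 10 µg/mL apiece, read by AlphaScreen after 30 min at room temperature.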
AmpC inh no detg = blocks E. coli AmpC beta-lactamase in detergent-free assay | Potency, µM (titrated, usually from 57.1 µM), for inactives: top-dose activity change, negative = inhibition, hits mostly inhibitors | 0.52% of 330,000 active | AmpC nitrocefin hydrolysis, absorbance 480 nm, 0.0001% Triton | P00811;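 note: plate controls were no compound for no effect and no enzyme for full effect; nearly all actives have a fitted effect of over 20% in size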
Target sequence (P00811 whole entry, looked up): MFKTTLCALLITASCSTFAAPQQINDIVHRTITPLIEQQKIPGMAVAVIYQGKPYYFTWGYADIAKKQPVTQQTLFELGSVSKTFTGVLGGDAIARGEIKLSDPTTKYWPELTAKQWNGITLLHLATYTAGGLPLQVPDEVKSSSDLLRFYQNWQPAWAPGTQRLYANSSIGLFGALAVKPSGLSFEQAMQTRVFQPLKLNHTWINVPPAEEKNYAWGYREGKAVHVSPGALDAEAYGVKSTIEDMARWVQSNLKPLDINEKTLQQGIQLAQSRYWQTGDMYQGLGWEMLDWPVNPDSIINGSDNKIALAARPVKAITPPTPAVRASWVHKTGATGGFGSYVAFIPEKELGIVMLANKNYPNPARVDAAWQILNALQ
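20 mM phosphate pH 7.0 + 0.01% (detergent screen) or 0.0001% Triton X-100; 5.3 nM AmpC reagent; cpd preinc 15 min RT; nitrocefin (800 uM stock) to start; A480 q20 s × 4 min; Activity was normalised to no-enzyme and no-compound control wells.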
AmpC inh detg = inhibitors of E. coli AmpC beta-lactamase with detergent; AmpC hydrolysis of nitrocefin, absorbance 480 nm, 0.01% Triton; AID 485294; 0.041% of 370,000 active; Potency, µM (highest dose often 114 µM), inactives show top-dose activity change, negative = inhibition, most hits filed as inhibitors; P00811;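 note: 0% = no-compound wells and -100% = no-enzyme wells; nearly all actives have a fitted effect of over 25% in size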
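20 mM phosphate pH 7.0 + 0.01% (detergent screen) or 0.0001% Triton X-100; 5.3 nM AmpC reagent; cpd preinc 15 min RT; nitrocefin (800 uM stock) to start; A480 q20 s × 4 min; Activity was normalised to no-enzyme and no-compound control wells.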
The depositor's hits bear a star; ? = inconclusive; . = not tested or not shown; [ ] = remark or other dose. Calls come from the whole dose curve; as a rule, active = well fitted curve in the direction sought with a large enough effect; inconclusive = small, poorly fitted or top-dose-only effect, or another doubt; inactive = no such curve, though single readings can be large; an effect the other way counts as inactive or inconclusive. Unless noted, % is set by controls: 0 for no effect and ±100 for the full control effect; potency is the fitted concentration of half-maximal effect.

SMILES	Pf growth 96h	Pf growth 48h	HCV inhibitor	AMA1-RON2 inh	AmpC inh no detg	AmpC inh detg
CCOC(=O)c1cnc2c(C(F)(F)F)cccc2c1NCCCN1CCOCC1	222%	5.2µM*	?	4%	171%	2%
CCOC(=O)N1CCN(S(=O)(=O)c2ccc(OC)c(C(=O)N3CCCCC3)c2)CC1	11%	-20%	-10%	-1%	33%	5%
O=c1[nH]ccc2c([N+](=O)[O-])cccc12	32%	18%	5%	-5%	-7%	-1%
COCCCNC(=S)NNC(=O)Cn1nc(C)c(Br)c1C	9.3µM*	26%	3%	48%	-8%	2%
O=C(NNC(=O)C1CC(=O)N(Cc2ccccc2)C1)c1ccc(Br)cc1 (stereo not drawn)	2.3µM*	26%	-1%	96%	-9%	-15%
O=C(Nc1ccc(Cl)c(Cl)c1)c1ccc2c(c1)OCO2	-14%	250%	-21%	5%	-37%	4%
O=C(NC1CCCCC1)c1ccc(NS(=O)(=O)c2cccc3cccnc23)cc1	31%	?	?	10%	-38%	0%
COc1ccc(NC(=O)C2CCC(CNS(=O)(=O)c3ccc(Br)s3)CC2)cc1OC (stereo not drawn)	.	.	.	.	.	0%
CCN(CC)c1ccc(NC(=O)Nc2ccc(C(C)=O)cc2)cc1	-4%	?	?	-5%	0.28µM*	3%
COc1ccccc1NC(=O)c1ccc(NS(=O)(=O)c2cccc3cccnc23)cc1	?	-1%	-11%	-19%	7.9µM*	-3%
CC(C)CCNC(=O)COc1ccc2c(c1)C(=O)CC(C)(C)O2	.	5%	-16%	2%	-2%	-13%
CC(=O)Nc1cc([As](=O)(O)O)ccc1O	11µM*	?	1%[8.37 µM]	0%	-37%	-11%
CCC1CN(C(=O)N2CCC(C(=O)NCc3ccco3)CC2)c2ccccc2O1 (stereo not drawn)	12µM*	-2%	-18%	-9%	31%	1%
Cc1nc2ncccn2c1-c1csc(Nc2ccc(S(N)(=O)=O)cc2)n1	-54%	?	-17%	25%	-32%	?
O=C(Nc1ccccc1C(=O)NCc1ccccc1)c1ccco1	13µM*	-23%	?	6%	-27%	?
O=C(O)CCn1c(SCCOc2ccccc2F)nc2ccccc21	10µM*	?	20%	4%	-34%	?
COc1cc(C(=O)NC(C)CCn2cccn2)ccc1OC1CCN(C(C)=O)CC1 (stereo not drawn)	?	-1%	37%	-1%	-3%	5%
CN(C)c1nc(N/N=C/c2c[nH]c3ccccc23)nc(N2CCOCC2)n1	-27%	?	?	0%	9%	0%
Cc1cc(C)n2nc(S(=O)(=O)NC3CCCCC3)nc2n1	-21%	13%	-15%	-4%	2.5µM*	-10%
Cc1cc(C(=O)NCCc2ccc(Cl)cc2)no1	-19%	6.6µM*	9%	-1%	-13%	-1%
CCOC(=O)N1CCc2c(sc(NCc3cccc(F)c3)c2C(=O)Nc2ccc(OCC)cc2)C1	.	.	.	.	.	-6%
CC(=O)N1c2ccc(S(=O)(=O)NCCC(=O)Nc3ccc(C)cc3Br)cc2CC1C (stereo not drawn)	.	.	.	.	.	14%
O=C(Oc1c(Cl)cc(Cl)c2cccnc12)N1CCCCC1	5.2µM*	-12%	-25%	-14%	72%	-2%
CN1/C(=C\C(=O)Nc2cccnc2)c2ccccc2CC1(C)C	5.9µM*	?	12%	-2%	-23%	1%
C=CC[C@H]1CC(C)=C[C@H](CC=C)N1	?	0.93µM*	18%	3%	-32%	4%
CN(Cc1ccccc1)Cc1nc2c(c(=O)n(C)c(=O)n2C)n1CCc1ccccc1	.	.	35µM*	-3%	.	.
COc1ccc(-c2cc(C(=O)N/N=C(\C)c3cccnc3)c3ccccc3n2)cc1	6%	11%	.	12%	-8%	-7%
Cc1nc2ncccn2c1-c1csc(Nc2ccccc2)n1	6%	3.3µM*	11µM*	-13%	-24%	-6%
